Test results from PubChem BioAssay (Tox21).
Results filed as inconclusive are left out. Activity calls are given as the source filed them. Unless noted, the call rests on the fitted dose curve; in most records, active means well fitted curve in the direction sought with a large enough effect in the repeat runs; inconclusive means weak or mixed curves; inactive means no such curve, though single readings can be large; an effect the other way counts as inactive or inconclusive.

Key:
[1] = molecular target: Retinoic acid receptor RXR-alpha (Homo sapiens) (UniProt P19793); experiment: qHTS assay to identify small molecule agonists of the RXR signaling pathway (AID 1159527; calls by dose curve; further: nearly all actives have a fitted effect of over 35% in size)
Chain of Retinoic acid receptor RXR-alpha (Homo sapiens) (P19793 whole entry, looked up): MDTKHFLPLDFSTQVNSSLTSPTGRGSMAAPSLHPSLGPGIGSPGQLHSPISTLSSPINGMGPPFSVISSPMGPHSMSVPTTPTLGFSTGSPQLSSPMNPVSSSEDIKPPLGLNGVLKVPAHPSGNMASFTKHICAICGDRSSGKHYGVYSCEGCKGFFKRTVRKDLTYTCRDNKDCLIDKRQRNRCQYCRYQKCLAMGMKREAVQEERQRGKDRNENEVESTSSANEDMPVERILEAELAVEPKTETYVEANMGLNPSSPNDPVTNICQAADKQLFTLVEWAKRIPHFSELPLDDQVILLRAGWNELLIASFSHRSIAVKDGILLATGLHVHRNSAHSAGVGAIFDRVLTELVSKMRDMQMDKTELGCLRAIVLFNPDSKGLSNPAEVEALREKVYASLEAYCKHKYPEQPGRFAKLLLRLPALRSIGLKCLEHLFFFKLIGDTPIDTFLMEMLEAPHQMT
Method in brief: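 Agonist mode; 9-cis retinoic acid positive control. HEK 293T UAS-bla reporter cells, 2% charcoal-stripped FBS, 16 hr compound exposure at 37 C/5% CO2. LiveBLAzer B/G FRET substrate 2 hr RT; ex 405, em 460/530 nm.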

[2] = qHTS assay to identify small molecule agonists of the RXR signaling pathway - cell viability counter screen (AID 1159529); further: series mostly up to about 77 µM; nearly all actives have a fitted effect of over 50% in size
Method in brief: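 Luminescence from CellTiter-Glo (30 min, RT) measured viability in the same wells as the beta-lactamase reporter readout. Cells: GeneBLAzer RXR-alpha HEK 293T, 2% charcoal-stripped FBS. Compound exposure 16 hr, 37 C.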

[3] = qHTS assay to identify small molecule antagonists of the retinoid acid receptor (RAR) signaling pathway - cell viability counter screen (AID 1159551); further: nearly all actives have a fitted effect of over 35% in size
Method in brief: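 Cytotoxicity counter screen: ATP content quantified by CellTiter-Glo luminescence in C3RL4 cells treated 6 hr at 37 C with compound and retinol (1 uM final). Cells plated at 1,000/well and cultured overnight before dosing.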

[4] = qHTS assay to identify small molecule antagonists of the estrogen related receptor (ERR) signaling pathway from Tox21 library - cell viability counter screen (AID 1224834); further: nearly all actives have a fitted effect of over 30% in size
Method in brief: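 CellTiter-Fluor fluorescence, read after 30 min at 37 C, measures viability of ERR cells. Cells plated at 2,000/well and incubated 6 h before pin-tool compound addition, then exposed 17.5 hours at 37 C.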

[5] = molecular target: Luciferin 4-monooxygenase (Photinus pyralis) (UniProt P08659); experiment: qHTS assay to identify small molecule inhibitors of firefly luciferase (AID 1224835); further: series mostly up to about 120 µM; nearly all actives have a fitted effect of over 25% in size
Chain of Luciferin 4-monooxygenase (Photinus pyralis) (P08659 whole entry, looked up): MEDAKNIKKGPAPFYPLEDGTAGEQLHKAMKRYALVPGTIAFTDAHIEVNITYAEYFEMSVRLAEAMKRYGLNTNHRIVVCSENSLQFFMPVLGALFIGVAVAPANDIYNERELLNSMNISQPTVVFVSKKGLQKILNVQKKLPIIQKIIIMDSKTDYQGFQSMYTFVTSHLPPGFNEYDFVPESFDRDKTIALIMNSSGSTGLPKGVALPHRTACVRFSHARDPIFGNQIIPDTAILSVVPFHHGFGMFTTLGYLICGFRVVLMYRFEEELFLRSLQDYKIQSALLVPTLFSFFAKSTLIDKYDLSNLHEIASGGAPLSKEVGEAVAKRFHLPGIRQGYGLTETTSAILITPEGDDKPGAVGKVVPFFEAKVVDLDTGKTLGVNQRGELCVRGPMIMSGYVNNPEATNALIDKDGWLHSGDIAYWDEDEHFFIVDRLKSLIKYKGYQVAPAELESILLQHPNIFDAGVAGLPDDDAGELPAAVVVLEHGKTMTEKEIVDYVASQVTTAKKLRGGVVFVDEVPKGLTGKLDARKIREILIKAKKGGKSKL
Method in brief: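 Biochemical qHTS: compounds run as interplate titrations against purified firefly enzyme, with D-luciferin and ATP each at its KM concentration. Light output recorded by CCD imaging.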

[6] = qHTS assay to identify small molecule antagonists of the constitutive androstane receptor (CAR) signaling pathway - cell viability counter screen (AID 1224837); further: series mostly up to about 92 µM; nearly all actives have a fitted effect of over 45% in size
Method in brief: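 Cytotoxicity counter-screen: CellTiter-Fluor fluorescence after 23 h compound exposure (15-point qHTS) in double-stable HepG2-CYP2B6-hCAR cells, with 50 nM CITCO added.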

[7] = qHTS assay to identify small molecule antagonists of the estrogen related receptor signaling pathway with the pleiotropic PPARgamma coactivator (PGC) from Tox21 10K library - cell viability counter screen (AID 1224840; active means well fitted cell-killing curve with a large enough effect in the repeat runs, not every such curve was filed as active; further: nearly all actives have a fitted effect of over 40% in size)
Method in brief: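 Counter-screen for cytotoxicity: after 17.5 h compound exposure at 37 C, CellTiter-Fluor reagent added to PGC/ERR cells for 30 min and fluorescence read. Cells were seeded at 2,000 per well 6 h before dosing.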

[8] = qHTS assay to identify small molecule agonists of the constitutive androstane receptor (CAR) signaling pathway - cell viability counter screen (AID 1224836); further: series mostly up to about 92 µM; nearly all actives have a fitted effect of over 45% in size
Method in brief: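 Viability read-out: CellTiter-Fluor fluorescence after 23 h compound exposure at 37 C/5% CO2 in double-stable HepG2-CYP2B6-hCAR cells, with PK11195 present at 0.75 uM final; compounds tested in 15-point titration.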

[9] = molecular target: Nuclear receptor subfamily 1 group I member 3 (Homo sapiens) (UniProt Q14994); experiment: qHTS assay to identify small molecule antagonists of the constitutive androstane receptor (CAR) signaling pathway (AID 1224838);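 further: HepG2 cells stably expressing hCAR with CYP2B6 luciferase reporter stimulated by CITCO; nearly all actives have a fitted effect of over 40% in size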
Chain of Nuclear receptor subfamily 1 group I member 3 (Homo sapiens) (Q14994 whole entry, looked up): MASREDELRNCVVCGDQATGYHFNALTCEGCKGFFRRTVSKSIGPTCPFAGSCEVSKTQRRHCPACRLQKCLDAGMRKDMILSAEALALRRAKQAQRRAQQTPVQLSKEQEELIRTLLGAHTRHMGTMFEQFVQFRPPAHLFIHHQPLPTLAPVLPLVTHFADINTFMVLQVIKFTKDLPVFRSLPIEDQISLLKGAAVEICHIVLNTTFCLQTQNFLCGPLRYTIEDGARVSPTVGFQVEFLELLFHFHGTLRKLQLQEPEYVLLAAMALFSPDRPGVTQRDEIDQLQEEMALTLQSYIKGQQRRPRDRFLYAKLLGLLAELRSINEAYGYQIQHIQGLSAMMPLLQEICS
Method in brief: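 Antagonism measured as luciferase signal (ONE-Glo, 30 min, room temperature) in CAR-stimulated cells: HepG2-CYP2B6-hCAR double-stable line exposed 24 hr at 37 C to compound in a 15-point series plus 50 nM CITCO.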

[10] = molecular target: Nuclear receptor subfamily 1 group I member 3 (Homo sapiens) (UniProt Q14994); experiment: qHTS assay to identify small molecule agonists of the constitutive androstane receptor (CAR) signaling pathway (AID 1224839);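 further: HepG2 cells stably carrying human CAR and a CYP2B6 luciferase reporter; series mostly up to about 92 µM; nearly all actives have a fitted effect of over 15% in size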
Method in brief: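 Luminescence read-out (ONE-Glo, 30 min, room temperature) from double-stable HepG2-CYP2B6-hCAR cells exposed 24 h to 15-point compound series in presence of 0.75 uM PK11195 final.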

[11] = qHTS assay to identify small molecule agonists of the estrogen related receptor signaling pathway with the pleiotropic PPARgamma coactivator (PGC) from Tox21 10K library (AID 1224842); further: nearly all actives have a fitted effect of over 15% in size
Method in brief: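 PGC/ERR reporter cell line, 2,000 cells per well, incubated 6 h at 37 C before 23 nL compound in DMSO was added. After 18 h at 37 C, One-Glo luminescence read following 30 min at room temperature.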

[12] = qHTS assay to identify small molecule antagonists of the estrogen related receptor signaling pathway with the pleiotropic PPARgamma coactivator (PGC) from Tox21 10K library (AID 1224841; call rule not given here; further: series mostly up to about 92 µM; actives are mostly falling curves and most rising ones were filed inactive; nearly all actives have a fitted effect of over 50% in size)
Method in brief: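 Luminescence (One-Glo, 30 min at room temperature) after 18 h compound treatment at 37 C of PGC/ERR reporter cells plated at 2,000 cells/well and settled 6 h beforehand.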

[13] = qHTS assay to identify small molecule agonists of the retinoic acid receptor (RAR) signaling pathway (AID 1159553)
Method in brief: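 Luminescence was measured 30 min after luciferase reagent addition at room temperature. Before that, C3RL4 reporter cells (1,000 per well, plated overnight) were treated with compound for 6 hr at 37 C and 5% CO2.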

Measured: Potency

CC#N
inactive: [1] | [2] | [3] | [4] | [5] | [6] | [7]

CC1=C(C=O)C(C)(C)CCC1
not listed: [11] | [12] | [13]
inactive: all other assays above

O=C(O)c1snc(Cl)c1Cl
not listed: [5] | [11] | [12] | [13]
inactive: all other assays above

C/C=C(\C)C(=O)OCCC(C)CCC=C(C)C (centres undefined)
not listed: [9] | [10] | [11] | [12] | [13]
inactive: all other assays above

O=S(=O)(c1ccccc1)c1ccc(Cl)cc1
not listed: [10] | [12] | [13]
inactive: all other assays above

CO[Si](C)(OC)OC
inactive: [1] | [2] | [3] | [4] | [5] | [6] | [7]

C=CC(C)=CCC=C(C)C
not listed: [5] | [11] | [12] | [13]
inactive: all other assays above

C/C(=N/NC(=O)c1ccncc1)C(=O)O
not listed: [11] | [12] | [13]
inactive: all other assays above

Nc1nccs1
not listed: [9] | [10] | [11] | [12] | [13]
inactive: all other assays above

O=S1OCCO1
not listed: [6] | [9] | [10] | [13]
inactive: all other assays above

Oc1cc(O)c(Cl)cc1Cl
not listed: [13]
inactive: all other assays above

CC(=N\O)/C(C)=N/O
not listed: [5] | [11] | [12]
inactive: all other assays above
